# PubChem BioAssay AID651994 (Sanford-Burnham Center for Chemical Genomics, 2013)
# In all, about 2,500 compounds went through this assay and about 790 (32%) were called active.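 The calls were made as follows: active = mean cytotoxicity at 5 µM above about 25% (limit read from the data); inactive = the rest.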 Many of the other results were omitted from the sample, so actives are more common in it than they were.
# Assay: cytotoxicity in Sufu-KO-LIGHT cells, confirmation, cytotoxicity control for Gli-SUFU antagonist project, cell-based, ATP luminescence, single concentration (AID 651994);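 also: cells exposed to compound overnight for roughly 16 to 18 hours; plate controls were DMSO wells with cells for no effect and medium without cells for full effect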
# Conditions: at 5 µM, stronger effect = higher value
row,Structure (SMILES),cytotoxicity
1,CCOc1cccc(=NC2CCCCC2)c2c(C)[nH]c(C)c12,32.3% (active)
